The results in this text go back to PubChem BioAssay (NCATS).

The structures appear in SMILES notation. Inconclusive results are not listed. Where a call stands in place of a potency, no number is given. A number with no mark means an inactive call. Activity calls are given as the source filed them. Calls come from the whole dose curve; as a rule, active = well fitted curve in the direction sought with a large enough effect; inconclusive = small, poorly fitted or top-dose-only effect, or another doubt; inactive = no such curve, though single readings can be large; an effect the other way counts as inactive or inconclusive.

Sequence of Cellular tumor antigen p53 (Homo sapiens) (P04637 whole entry, looked up): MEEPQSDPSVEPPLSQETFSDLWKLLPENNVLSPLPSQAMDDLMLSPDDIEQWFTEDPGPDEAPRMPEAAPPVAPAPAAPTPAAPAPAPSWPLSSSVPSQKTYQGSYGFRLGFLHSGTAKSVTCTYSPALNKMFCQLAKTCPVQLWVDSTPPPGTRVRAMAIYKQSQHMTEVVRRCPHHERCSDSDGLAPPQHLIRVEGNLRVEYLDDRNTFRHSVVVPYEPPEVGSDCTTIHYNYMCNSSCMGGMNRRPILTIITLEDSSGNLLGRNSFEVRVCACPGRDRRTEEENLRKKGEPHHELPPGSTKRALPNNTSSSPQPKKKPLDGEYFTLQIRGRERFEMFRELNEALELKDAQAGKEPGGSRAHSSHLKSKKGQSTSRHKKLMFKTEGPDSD

The first assay has as its target Cellular tumor antigen p53 (Homo sapiens) (UniProt P04637). The experiment in a line: Primary qHTS for small molecule compounds that upregulate eGFP-tagged delta133p53alpha (in N-terminal) cells. (AID 2060322). Note: nearly all actives have a fitted effect of over 75% in size. Note: potency is the fitted concentration of half-maximal effect. As to conditions: NCI-H358 eGFP-delta133p53alpha fluorescence, 24 h; activation: active compounds read high. The method in brief: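 NCI-H358 cells pre-induced 24 h with 10 ng/ml doxycycline to express N-terminal eGFP-delta133p53alpha, then dosed 24 h at 37C without doxycycline; fixed, Hoechst-stained, GFP intensity by laser scanning cytometry, normalized to DMSO (0%) and 57.5 uM 5-azacytidine (100%).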
With `COc1ccc(-n2[nH]c3c(cnc4ccccc43)c2=O)cc1`, the activation is -9.55%.
Turning to `C=C1[C@@H]2CC[C@@]3(C)[C@H](c4ccoc4)OC(=O)C[C@]13O[C@H]1CC(=O)C(C)(C)[C@H](CC(=O)OC)[C@]12C`, the activation is -26.7%.
In the case of `CCCCNc1ncc(C(=O)NCc2ccc(-n3ccnc3)cc2)c(NC2CCC(O)CC2)n1` (configuration not stated), the Potency was 21.3 µM (active).
For the compound `COC(=O)C(CC1(O)c2ccccc2N2C(=O)C(CC(C)C)NC21)n1cnc2ccccc2c1=O` (configuration not stated), the activation was -1.53%.
In the case of `O=C1NCc2nc3ccccc3c(=O)n2C1Cc1c[nH]c2ccccc12` (configuration not stated), the activation was -7.63%.
Take `C=C(C)[C@H]1C[C@@H](O)C(=C)CC[C@@H](O)C(=C)[C@@H](O)C1`: the activation is -8.04%.
On to `COC(=O)C(C)C1CCC2(C)C(=O)C=CC(C)(O)C2C1O` (configuration not stated), for which the activation is 26%.
With `Cc1ccn(-c2cc(Cl)ccc2[C@@H](Oc2cc(-c3ccc(C[C@H](N)C(=O)O)cc3)nc(N)n2)C(F)(F)F)n1`, the activation was -7%.
On to `CC(=O)OC[C@]12[C@@H](OC(=O)c3ccoc3)C[C@@H]3[C@@H](OC(C)=O)[C@]1(OC3(C)C)[C@@](C)(O)C[C@H](OC(=O)c1ccoc1)[C@@H]2OC(=O)c1ccoc1`, for which the activation was -9.16%.
Turning to `COc1cc(O)c2c(c1)C1=C[C@H](O)[C@@H](O)C[C@]1(C)OC2=O`, the activation was 1.53%.
As for `CCNC(=O)Nc1ccc(-c2nc3c(c(N4CCOC[C@@H]4C)n2)CCN(c2ncccn2)C3)cc1`, the activation is -14.3%.
Same read-out and setting: the figure for `CC(=O)O[C@@H]1C[C@H](O)[C@@]23CO[C@H](O)[C@]1(C)C2C[C@@H](O)[C@]1(C)C3C(=O)[C@H](OC(C)=O)[C@@]2(C)[C@H](c3ccoc3)C[C@H]3O[C@]321` (some centres not stated) is -1.79%.

Another assay deals with Aldehyde dehydrogenase, mitochondrial (Homo sapiens) (UniProt P05091). The assay is described as follows: qHTS for Inhibitors of the Aldehyde Dehydrogenase Family (ALDH2) Primary screen (AID 2061308). Note: nearly all actives have a fitted effect of over 55% in size. Particulars: ALDH2 enzyme inhibition qHTS, 1536-well; series mostly up to 56 µM. For orientation: qHTS replaces the single test concentration by a dilution series.
As to `C/C=C/C=C/C(O)=C1\C(O)=C(C)C(=O)[C@@]2(C)OC(=O)[C@@](C)(NC(=O)/C=C/C(=O)O)[C@@H]12`, the Potency result is “inactive”.
Take `CC(=O)OC1C(=O)C2C3OCC4=C3[C@@](C)(CC[C@@H]4O)CC[C@]2(C)[C@H]1C(C)C` (some centres not stated): the Potency entry was “inactive”.
In the case of `C=C(C)C1CCC2(C(=O)O)CCC3(C(=O)O)C(CCC4C5(C)CCC(O)C(C)(C(=O)O)C5CCC43C)C12` (configuration not stated), the Potency result was “inactive”.
Still for that read-out and setting: the entry for `C=C(C)[C@H]1CC[C@]2(C(=O)O)CC[C@]3(C)C(CCC4[C@@]5(C)CCC(=O)C(C)(C)C5CC[C@]43C)C12` (some centres not stated) is “inactive”.
Same read-out and setting: the entry for `COc1cc(CCC2=NN=C(NC(=O)c3ccc(N4C[C@@H](C)N[C@@H](C)C4)cc3)C2)cc(OC)c1` is “inactive”; for `O=C(CO)[C@@H](O)[C@H](O[C@@H]1O[C@H](CO)[C@H](O)[C@H](O)[C@H]1O)[C@H](O)CO` it is “inactive”.
`COc1cc(C(=O)OC(COCCC(C)C)CN2CCOCC2)cc(OC)c1OC` (configuration not stated): the Potency entry is “inactive”.
With `C=C(C)[C@@H]1CC[C@]2(C)CC[C@]3(C)[C@H](CC[C@@H]4[C@@]5(C)CC[C@@H](O)C(C)(C)[C@@H]5CC[C@]43C)[C@@H]12`, the Potency result is “inactive”.
For `CC(C)(O)c1ccc2c(c1)C(O)CC1C(C)(C(=O)O)CCCC21C` (configuration not stated), the Potency result was “inactive”.
As to `CC(C)NC[C@H](O)COc1ccc(CCOCC2CC2)cc1`, the Potency entry is “inactive”.
`C[C@@H]1C[C@H]2O[C@@]3(O[C@@H]2C(C)(C)O)C(O)[C@@]2(C)C4CCC5C(C)(C)[C@@H](O[C@H]6OC[C@H](O)[C@@H](O)[C@@H]6O)CC[C@@]56C[C@@]46CC[C@]2(C)C13` (some centres not stated): the Potency result is “inactive”.
With `COc1ccc(/C=C/C(=O)O[C@H]2[C@@H]3C=CO[C@@H](O[C@@H]4O[C@H](CO)[C@@H](O)[C@H](O)[C@H]4O)[C@@H]3[C@@]3(CO)O[C@@H]23)cc1O`, the Potency result is “inactive”.
With `O=C(/C=C/c1ccccc1)OC[C@]12O[C@H]1[C@@H](O)[C@@H]1C=CO[C@@H](O[C@@H]3O[C@H](CO)[C@@H](O)[C@H](O)[C@H]3O)[C@@H]12`, the Potency entry was “inactive”.
In the case of `CCOc1ncc(S(=O)(=O)N2CCN(CC)CC2)cc1-c1nc2c(CC)n(CCOC)nc2c(=O)[nH]1`, the Potency result was “inactive”.
Turning to `CC1CC(=O)[C@]2(O)C(C(=O)OCCc3ccc(O)cc3)=CO[C@@H](O[C@@H]3O[C@H](CO)[C@@H](O)[C@H](O)[C@H]3O)[C@H]12` (some centres not stated), the Potency entry is “inactive”.
As for `Cc1cc(CNC(=O)c2cc(C(=O)NCc3ccc(F)c(C)c3)ncn2)ccc1F`, the Potency result was “inactive”.
As to `Cc1c(C(=O)NCCCO)cnn1-c1nc(-c2cccc(C(F)(F)F)c2)cs1`, the Potency entry is “inactive”.
Consider `C=CC(=O)Nc1cc(-n2c(=O)ccc3cnc4ccc(-c5ccc(NS(C)(=O)=O)cc5)cc4c32)ccc1C`, for which the Potency entry was “inactive”.
On the same count and under the same terms, the same measure for `CC(C)C1(O)NC(=O)C(CC2(O)c3ccccc3N3C(=O)C(C)(C)NC32)n2c1nc1ccccc1c2=O` (configuration not stated): “inactive”; for `CC(C)(O)/C=C/CC(C)(O)C1C(O)CC2(C)C3CCC4C(C)(C)C(=O)CCC4(C)C3CCC12C` (configuration not stated): “inactive”; for `CCC(C)C(=O)O[C@H]1[C@H](O)[C@@]2(COC(C)=O)C(CC1(C)C)C1=CCC3[C@@]4(C)CC[C@H](O[C@@H]5O[C@H](C(=O)O)[C@@H](O)[C@H](O)[C@H]5O)[C@@](C)(CO)C4CC[C@@]3(C)[C@]1(C)C[C@@H]2O` (some centres not stated): “inactive”.
Consider `C=C1CCC2C(C)(C)CC(O)CC2(C)C1CCC(C)CC(=O)O` (configuration not stated), for which the Potency result is “inactive”.
As for `C=C1CC[C@H]2[C@@](C)(CCC[C@@]2(C)C(=O)O)[C@@H]1CCC(C)CCO` (some centres not stated), the Potency entry is “inactive”.
Turning to `C=C(C(=O)O)C1CC(OC(=O)CC(C)CC)C2(C)CCCC(=C)C2C1` (configuration not stated), the Potency entry was “inactive”.
`C[C@]12CCC[C@](C)(C(=O)O)C1CCC13CC(CO)C(CCC12)C3` (some centres not stated): the Potency result was “inactive”.
As to `C[C@@H]1O[C@@H](OC[C@H]2O[C@@H](OCc3ccccc3)[C@H](O)[C@@H](O)[C@@H]2O)[C@H](O)[C@H](O)[C@H]1O`, the Potency entry was “inactive”.
Turning to `CC(=O)c1c(C)cc(O)cc1O[C@@H]1O[C@H](CO)[C@@H](O)[C@H](O)[C@H]1O`, the Potency result is “inactive”.
Regarding `CC1OC(OC2C(O)C(C(=O)O)OC(OC3CCC4(C)C(CCC5(C)C4C=CC4=C6CC(C)(C)CC(O)C6(C)CCC45C)C3(C)C)C2OC2OCC(O)C(O)C2O)C(O)C(O)C1O` (configuration not stated), the Potency result is “inactive”.
As to `COc1ccc(-n2[nH]c3c(cnc4ccccc43)c2=O)cc1`, the Potency result is “inactive”.
In the case of `C=C1[C@@H]2CC[C@@]3(C)[C@H](c4ccoc4)OC(=O)C[C@]13O[C@H]1CC(=O)C(C)(C)[C@H](CC(=O)OC)[C@]12C`, the Potency entry is “inactive”.
Consider `CCCCNc1ncc(C(=O)NCc2ccc(-n3ccnc3)cc2)c(NC2CCC(O)CC2)n1` (configuration not stated), for which the Potency result is “inactive”.
Take `COC(=O)C(CC1(O)c2ccccc2N2C(=O)C(CC(C)C)NC21)n1cnc2ccccc2c1=O` (configuration not stated): the Potency result is “inactive”.
Take `O=C1NCc2nc3ccccc3c(=O)n2C1Cc1c[nH]c2ccccc12` (configuration not stated): the Potency entry was “inactive”.
Consider `C=C(C)[C@H]1C[C@@H](O)C(=C)CC[C@@H](O)C(=C)[C@@H](O)C1`, for which the Potency result was “inactive”.
Regarding `COC(=O)C(C)C1CCC2(C)C(=O)C=CC(C)(O)C2C1O` (configuration not stated), the Potency result was “inactive”.
As for `Cc1ccn(-c2cc(Cl)ccc2[C@@H](Oc2cc(-c3ccc(C[C@H](N)C(=O)O)cc3)nc(N)n2)C(F)(F)F)n1`, the Potency entry was “inactive”.
Consider `CC(=O)OC[C@]12[C@@H](OC(=O)c3ccoc3)C[C@@H]3[C@@H](OC(C)=O)[C@]1(OC3(C)C)[C@@](C)(O)C[C@H](OC(=O)c1ccoc1)[C@@H]2OC(=O)c1ccoc1`, for which the Potency result was “inactive”.
Still for that read-out and setting: the entry for `COc1cc(O)c2c(c1)C1=C[C@H](O)[C@@H](O)C[C@]1(C)OC2=O` is “inactive”; for `CCNC(=O)Nc1ccc(-c2nc3c(c(N4CCOC[C@@H]4C)n2)CCN(c2ncccn2)C3)cc1` it is “inactive”; for `CC(=O)O[C@@H]1C[C@H](O)[C@@]23CO[C@H](O)[C@]1(C)C2C[C@@H](O)[C@]1(C)C3C(=O)[C@H](OC(C)=O)[C@@]2(C)[C@H](c3ccoc3)C[C@H]3O[C@]321` (some centres not stated) it is “inactive”.
